From ChEMBL document CHEMBL1961873, “Compounds: GSK PKIS; Assays: Nanosyn kinase panel” (2012) come the findings set out here.

In general, inhibition refers to the drop in the measured response relative to a control, in per cent.

The target in assay [1] is Ribosomal protein S6 kinase alpha-6 (Homo sapiens) (UniProt Q9UK32). The settings on record: at 1 µM.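 Also: each value is a mean inhibition of RSK4 from a GSK PKIS panel screen.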
Assay [2] concerns the target T1, Serine/threonine-protein kinase Sgk1 (Homo sapiens) (UniProt O00141).
T1 sequence (whole entry): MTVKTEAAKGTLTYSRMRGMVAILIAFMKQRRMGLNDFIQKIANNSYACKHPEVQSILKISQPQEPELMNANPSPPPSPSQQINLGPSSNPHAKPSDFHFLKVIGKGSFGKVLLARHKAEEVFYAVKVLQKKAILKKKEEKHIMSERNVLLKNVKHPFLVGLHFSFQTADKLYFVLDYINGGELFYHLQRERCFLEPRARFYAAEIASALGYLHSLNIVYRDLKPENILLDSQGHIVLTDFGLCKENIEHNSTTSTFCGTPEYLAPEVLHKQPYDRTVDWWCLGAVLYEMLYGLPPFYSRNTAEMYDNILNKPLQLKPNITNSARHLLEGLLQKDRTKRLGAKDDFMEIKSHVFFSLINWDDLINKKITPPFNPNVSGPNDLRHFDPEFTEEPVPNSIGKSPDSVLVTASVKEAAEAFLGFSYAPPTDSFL
Conditions: at 0.1 µM.

Assay [3] has as its target T1, Serine/threonine-protein kinase Sgk1 (Homo sapiens). The settings on record: at 1 µM.
Assay [4] deals with T2, Serine/threonine-protein kinase Sgk2 (Homo sapiens) (UniProt Q9HBY8).
T2 sequence (whole entry): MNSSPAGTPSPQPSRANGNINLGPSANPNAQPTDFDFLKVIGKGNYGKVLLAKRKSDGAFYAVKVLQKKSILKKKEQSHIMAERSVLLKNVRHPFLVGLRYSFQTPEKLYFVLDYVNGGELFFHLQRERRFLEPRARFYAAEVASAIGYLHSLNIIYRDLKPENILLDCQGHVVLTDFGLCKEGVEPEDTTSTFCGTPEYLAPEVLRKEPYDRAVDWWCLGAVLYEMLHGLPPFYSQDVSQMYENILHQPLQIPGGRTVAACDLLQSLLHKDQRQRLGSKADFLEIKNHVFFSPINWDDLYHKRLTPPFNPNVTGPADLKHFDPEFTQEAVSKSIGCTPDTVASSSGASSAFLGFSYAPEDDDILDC
The settings on record: at 0.1 µM.

For assay [5], the target named is T2, Serine/threonine-protein kinase Sgk2 (Homo sapiens). Conditions: at 1 µM.
In assay [6] the target is T3, Serine/threonine-protein kinase Sgk3 (Homo sapiens) (UniProt Q96BR1).
T3 sequence (whole entry): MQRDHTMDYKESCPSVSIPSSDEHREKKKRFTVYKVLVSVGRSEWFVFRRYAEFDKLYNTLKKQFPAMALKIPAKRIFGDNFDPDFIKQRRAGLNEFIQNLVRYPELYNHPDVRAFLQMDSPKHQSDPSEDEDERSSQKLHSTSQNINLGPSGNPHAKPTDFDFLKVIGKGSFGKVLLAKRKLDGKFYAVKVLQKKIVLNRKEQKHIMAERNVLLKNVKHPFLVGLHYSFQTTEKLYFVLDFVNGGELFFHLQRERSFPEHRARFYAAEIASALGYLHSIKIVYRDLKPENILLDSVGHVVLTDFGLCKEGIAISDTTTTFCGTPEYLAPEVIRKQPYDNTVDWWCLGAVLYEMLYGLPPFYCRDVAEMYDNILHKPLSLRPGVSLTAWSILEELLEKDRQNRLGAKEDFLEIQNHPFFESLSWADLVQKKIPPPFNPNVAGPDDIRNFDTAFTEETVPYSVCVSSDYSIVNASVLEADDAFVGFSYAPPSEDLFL
Conditions: at 0.1 µM.

In assay [7] the target is T3, Serine/threonine-protein kinase Sgk3 (Homo sapiens). Conditions: at 1 µM.
Assay [8] addresses 5'-AMP-activated protein kinase catalytic subunit alpha-1 (Homo sapiens) (UniProt Q13131). The settings on record: at 0.1 µM.
Assay [9] has the same target. Conditions: at 1 µM.
Assay [10] deals with 5'-AMP-activated protein kinase catalytic subunit alpha-2 (Homo sapiens) (UniProt P54646). Conditions: at 0.1 µM.
Assay [11] shares this target. Conditions: at 1 µM.
For assay [12], the target named is T4, NUAK family SNF1-like kinase 1 (Homo sapiens) (UniProt O60285).
T4 sequence (whole entry): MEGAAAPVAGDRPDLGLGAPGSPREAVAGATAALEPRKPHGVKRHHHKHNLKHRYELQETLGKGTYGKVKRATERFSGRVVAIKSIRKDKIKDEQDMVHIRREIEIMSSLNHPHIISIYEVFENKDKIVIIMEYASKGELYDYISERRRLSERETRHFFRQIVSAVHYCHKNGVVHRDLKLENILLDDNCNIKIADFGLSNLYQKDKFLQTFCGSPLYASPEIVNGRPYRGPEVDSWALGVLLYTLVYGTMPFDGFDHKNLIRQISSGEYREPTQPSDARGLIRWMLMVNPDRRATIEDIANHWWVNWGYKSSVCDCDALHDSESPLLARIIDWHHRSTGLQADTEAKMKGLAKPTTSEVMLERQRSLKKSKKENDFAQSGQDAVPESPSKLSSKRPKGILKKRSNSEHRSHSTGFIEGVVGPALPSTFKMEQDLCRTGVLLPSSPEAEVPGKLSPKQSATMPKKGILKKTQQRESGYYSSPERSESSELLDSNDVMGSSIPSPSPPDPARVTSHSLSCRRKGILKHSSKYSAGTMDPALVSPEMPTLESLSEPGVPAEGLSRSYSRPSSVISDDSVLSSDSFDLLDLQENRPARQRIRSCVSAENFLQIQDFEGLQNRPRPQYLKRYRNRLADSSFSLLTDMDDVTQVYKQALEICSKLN
The settings on record: at 0.1 µM.

In assay [13] the target is T4, NUAK family SNF1-like kinase 1 (Homo sapiens). Conditions: at 1 µM.
The target in assay [14] is T5, Serine/threonine-protein kinase BRSK1 (Homo sapiens) (UniProt Q8TDC3).
T5 sequence (whole entry): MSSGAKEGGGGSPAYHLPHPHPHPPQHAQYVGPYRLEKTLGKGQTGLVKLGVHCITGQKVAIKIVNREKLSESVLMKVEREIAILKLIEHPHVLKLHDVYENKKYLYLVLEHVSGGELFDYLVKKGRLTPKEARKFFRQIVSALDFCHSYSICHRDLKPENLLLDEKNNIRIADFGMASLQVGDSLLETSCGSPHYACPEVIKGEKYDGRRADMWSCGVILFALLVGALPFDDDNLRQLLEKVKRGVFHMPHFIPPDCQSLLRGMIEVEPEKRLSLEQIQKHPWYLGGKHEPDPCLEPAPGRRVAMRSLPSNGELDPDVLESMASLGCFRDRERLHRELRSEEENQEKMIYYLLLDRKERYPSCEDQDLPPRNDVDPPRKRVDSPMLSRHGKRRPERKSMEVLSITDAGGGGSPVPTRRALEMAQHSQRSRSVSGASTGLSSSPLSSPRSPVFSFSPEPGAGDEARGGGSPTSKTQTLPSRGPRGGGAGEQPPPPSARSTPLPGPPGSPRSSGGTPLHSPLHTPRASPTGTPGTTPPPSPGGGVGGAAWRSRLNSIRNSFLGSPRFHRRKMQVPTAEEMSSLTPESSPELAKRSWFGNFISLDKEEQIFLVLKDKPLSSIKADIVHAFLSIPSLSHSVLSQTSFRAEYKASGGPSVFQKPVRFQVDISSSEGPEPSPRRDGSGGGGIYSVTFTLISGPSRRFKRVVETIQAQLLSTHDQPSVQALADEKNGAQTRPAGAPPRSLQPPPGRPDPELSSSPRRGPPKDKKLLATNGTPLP
Conditions: at 0.1 µM.

In assay [15] the target is T5, Serine/threonine-protein kinase BRSK1 (Homo sapiens). The settings on record: at 1 µM.
Assay [16] concerns the target T6, Serine/threonine-protein kinase BRSK2 (Homo sapiens) (UniProt Q8IWQ3).
T6 sequence (whole entry): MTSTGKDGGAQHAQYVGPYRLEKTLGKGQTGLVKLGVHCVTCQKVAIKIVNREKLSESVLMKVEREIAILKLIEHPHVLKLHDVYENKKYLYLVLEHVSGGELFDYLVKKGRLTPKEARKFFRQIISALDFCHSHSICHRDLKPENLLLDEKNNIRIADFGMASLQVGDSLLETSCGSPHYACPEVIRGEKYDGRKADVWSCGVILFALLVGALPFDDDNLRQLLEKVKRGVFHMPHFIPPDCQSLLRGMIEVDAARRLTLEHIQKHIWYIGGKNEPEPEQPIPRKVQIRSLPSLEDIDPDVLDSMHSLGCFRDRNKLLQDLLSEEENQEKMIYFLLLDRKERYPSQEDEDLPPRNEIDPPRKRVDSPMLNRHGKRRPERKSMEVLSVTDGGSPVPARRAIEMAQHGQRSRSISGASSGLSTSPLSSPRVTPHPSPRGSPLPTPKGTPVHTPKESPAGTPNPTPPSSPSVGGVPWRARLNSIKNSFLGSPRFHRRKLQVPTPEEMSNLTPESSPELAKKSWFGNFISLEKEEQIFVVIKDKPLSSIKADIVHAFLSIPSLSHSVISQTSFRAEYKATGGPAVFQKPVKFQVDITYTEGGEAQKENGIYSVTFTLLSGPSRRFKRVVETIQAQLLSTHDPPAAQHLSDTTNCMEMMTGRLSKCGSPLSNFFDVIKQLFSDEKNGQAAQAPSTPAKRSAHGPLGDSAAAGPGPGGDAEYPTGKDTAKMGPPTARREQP
The settings on record: at 0.1 µM.

Assay [17] has as its target T6, Serine/threonine-protein kinase BRSK2 (Homo sapiens). The settings on record: at 1 µM.
Assay [18] has as its target Calcium/calmodulin-dependent protein kinase type 1D (Homo sapiens) (UniProt Q8IU85). Conditions: at 0.1 µM.
For assay [19] the target is unchanged. Conditions: at 1 µM.
The target of assay [20] is Calcium/calmodulin-dependent protein kinase type II subunit alpha (Homo sapiens) (UniProt Q9UQM7). Conditions: at 0.1 µM.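 Also: reported values are averages (mean inhibition of CAMK2A).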
Chain of Calcium/calmodulin-dependent protein kinase type II subunit alpha (Homo sapiens) (Q9UQM7 whole entry): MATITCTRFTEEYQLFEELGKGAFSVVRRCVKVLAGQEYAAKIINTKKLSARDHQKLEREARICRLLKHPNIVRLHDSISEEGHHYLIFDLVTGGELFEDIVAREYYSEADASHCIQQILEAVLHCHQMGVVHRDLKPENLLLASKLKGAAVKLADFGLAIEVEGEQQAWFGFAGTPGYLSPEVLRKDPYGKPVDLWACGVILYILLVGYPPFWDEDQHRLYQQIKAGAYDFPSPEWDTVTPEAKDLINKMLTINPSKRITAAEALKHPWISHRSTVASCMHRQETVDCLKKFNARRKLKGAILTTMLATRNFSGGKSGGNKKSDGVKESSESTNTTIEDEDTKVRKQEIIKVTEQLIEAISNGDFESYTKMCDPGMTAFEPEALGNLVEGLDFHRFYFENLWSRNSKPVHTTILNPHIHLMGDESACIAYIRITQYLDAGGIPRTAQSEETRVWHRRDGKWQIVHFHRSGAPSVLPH

Chain of 5'-AMP-activated protein kinase catalytic subunit alpha-1 (Homo sapiens) (Q13131 whole entry, looked up): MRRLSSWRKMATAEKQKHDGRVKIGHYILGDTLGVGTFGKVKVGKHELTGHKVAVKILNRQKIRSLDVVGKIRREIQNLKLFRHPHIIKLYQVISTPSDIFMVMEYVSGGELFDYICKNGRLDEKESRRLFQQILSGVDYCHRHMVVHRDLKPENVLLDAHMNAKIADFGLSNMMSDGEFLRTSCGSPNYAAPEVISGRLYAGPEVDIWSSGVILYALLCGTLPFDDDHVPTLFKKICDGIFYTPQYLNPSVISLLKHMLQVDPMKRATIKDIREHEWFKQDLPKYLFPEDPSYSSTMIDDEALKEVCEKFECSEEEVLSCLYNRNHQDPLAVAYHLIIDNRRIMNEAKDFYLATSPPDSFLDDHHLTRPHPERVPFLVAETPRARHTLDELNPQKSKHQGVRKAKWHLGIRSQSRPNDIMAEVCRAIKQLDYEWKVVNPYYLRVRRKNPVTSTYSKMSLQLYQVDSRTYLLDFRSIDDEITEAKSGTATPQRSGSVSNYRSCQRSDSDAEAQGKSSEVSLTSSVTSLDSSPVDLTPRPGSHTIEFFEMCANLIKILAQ
Chain of Calcium/calmodulin-dependent protein kinase type 1D (Homo sapiens) (Q8IU85 whole entry, looked up): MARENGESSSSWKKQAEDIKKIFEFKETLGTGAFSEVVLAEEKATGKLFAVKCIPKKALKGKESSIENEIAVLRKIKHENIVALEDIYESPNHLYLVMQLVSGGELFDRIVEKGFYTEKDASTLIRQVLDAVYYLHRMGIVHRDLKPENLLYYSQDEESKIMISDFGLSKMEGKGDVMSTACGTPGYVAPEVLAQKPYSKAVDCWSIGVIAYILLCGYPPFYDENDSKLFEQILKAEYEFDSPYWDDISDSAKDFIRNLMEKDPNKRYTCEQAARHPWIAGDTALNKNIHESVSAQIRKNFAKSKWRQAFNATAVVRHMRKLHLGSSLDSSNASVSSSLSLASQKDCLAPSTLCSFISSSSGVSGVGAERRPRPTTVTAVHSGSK
Chain of Ribosomal protein S6 kinase alpha-6 (Homo sapiens) (Q9UK32 whole entry): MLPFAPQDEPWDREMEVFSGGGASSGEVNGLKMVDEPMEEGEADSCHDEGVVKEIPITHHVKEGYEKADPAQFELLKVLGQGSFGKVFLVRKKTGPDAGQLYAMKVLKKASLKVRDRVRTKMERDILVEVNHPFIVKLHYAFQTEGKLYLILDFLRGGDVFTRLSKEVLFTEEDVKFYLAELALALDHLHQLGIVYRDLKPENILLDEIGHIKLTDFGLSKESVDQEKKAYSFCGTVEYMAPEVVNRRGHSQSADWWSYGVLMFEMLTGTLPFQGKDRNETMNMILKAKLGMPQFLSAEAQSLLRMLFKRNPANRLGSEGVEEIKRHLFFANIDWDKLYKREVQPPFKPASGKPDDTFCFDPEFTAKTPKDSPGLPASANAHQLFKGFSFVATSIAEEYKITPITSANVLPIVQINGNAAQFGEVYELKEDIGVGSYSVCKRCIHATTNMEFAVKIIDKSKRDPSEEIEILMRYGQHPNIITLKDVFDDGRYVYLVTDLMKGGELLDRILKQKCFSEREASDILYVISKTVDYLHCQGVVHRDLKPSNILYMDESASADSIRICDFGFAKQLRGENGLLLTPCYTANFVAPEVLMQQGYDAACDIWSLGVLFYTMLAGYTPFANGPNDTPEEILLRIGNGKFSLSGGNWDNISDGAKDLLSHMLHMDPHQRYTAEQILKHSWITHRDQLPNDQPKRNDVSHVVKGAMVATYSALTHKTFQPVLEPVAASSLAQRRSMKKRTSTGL
Chain of 5'-AMP-activated protein kinase catalytic subunit alpha-2 (Homo sapiens) (P54646 whole entry, looked up): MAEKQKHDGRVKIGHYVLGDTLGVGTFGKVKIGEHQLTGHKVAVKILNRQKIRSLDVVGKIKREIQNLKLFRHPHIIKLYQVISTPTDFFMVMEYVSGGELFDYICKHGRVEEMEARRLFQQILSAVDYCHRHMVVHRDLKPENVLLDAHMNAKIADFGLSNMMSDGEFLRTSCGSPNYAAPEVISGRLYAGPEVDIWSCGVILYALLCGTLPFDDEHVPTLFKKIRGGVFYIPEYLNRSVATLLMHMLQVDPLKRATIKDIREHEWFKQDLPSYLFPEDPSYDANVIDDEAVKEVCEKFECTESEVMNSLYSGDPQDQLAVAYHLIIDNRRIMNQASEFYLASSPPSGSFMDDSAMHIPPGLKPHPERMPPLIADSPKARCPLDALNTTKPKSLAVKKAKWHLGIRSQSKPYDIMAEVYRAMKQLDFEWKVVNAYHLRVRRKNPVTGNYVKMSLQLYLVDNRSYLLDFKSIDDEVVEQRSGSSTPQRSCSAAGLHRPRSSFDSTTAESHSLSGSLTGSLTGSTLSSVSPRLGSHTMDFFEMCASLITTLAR

Regarding `CCn1c(-c2nonc2N)nc2c(C#CC(C)(C)O)nc(OC[C@H](N)c3ccccc3)cc21`, the inhibition in [1] is 7.07%; in [2], 1.86%; in [3], 3.49%; in assay [4], 5.31%; in assay [5], 13.4%; in assay [6] it was 31.1%. Moreover, the inhibition in [7] amounted to 57.7%; in assay [8], 17.7%; in assay [9] it was 65.7%; in assay [10], 4.97%; in assay [11], 15%; in assay [12], 7%. Besides, the inhibition in assay [13] is 47.3%; in assay [14], 0.45%; in assay [15], 1.15%; in assay [16], -0.02%; in [17], 5.58%; in assay [18], 0.96%. The inhibition in assay [19] came to 4.5%; in [20], 2.34%.
For the compound `CCOc1ccc2c(-c3ccnc(Nc4cccc(C(F)(F)F)c4)n3)cnn2n1`, the inhibition was -0.99% in [1]; 1.25% in assay [2]; 0.13% in [3]; 2.25% in [4]; 0.87% in assay [5]; 0.95% in assay [6]. The inhibition in assay [7] was 2.4%; in [8], 2.48%; in assay [9], 2.09%; in [10], 0.22%; in assay [11] it was 2.74%; in [12], 2.71%. Moreover, the inhibition in [13] came to 7.44%; in [14], 1.14%; in assay [15], 4.56%; in [16], 3.01%; in assay [17], 2.66%; in assay [18] it was 1%. Further, the inhibition is 1.1% in [19] and 0.19% in assay [20].
With `CN1CCC(n2cnc(-c3ccc(F)cc3)c2-c2ccnc(Nc3ccccc3)n2)CC1`, the inhibition came out at 2.69% in assay [1]; 2.19% in assay [2]; 5.36% in assay [3]; 3.28% in [4]; 5.4% in [5]; 2.89% in assay [6]. Further, the inhibition in assay [7] is 3.19%; in assay [8], 2.05%; in assay [9], 3.64%; in [10], -0.33%; in assay [11] it was 2.34%; in assay [12], -2.56%. Besides, the inhibition in assay [13] was 4.19%; in assay [14] it was 0.59%; in assay [15] it was 0.41%; in [16] it was 0.56%; in [17], 1.93%; in assay [18], 0.81%. The inhibition is 1.85% in [19] and 3.46% in assay [20].
